Test results from PubChem BioAssay AID1159580 (chemical genetic matrix, 2015).
The campaign covered roughly 5,500 compounds. About 2,000 (36%) were called active. Not shown: some 18% with an inconclusive outcome. Rule as the data show it: active = normalized growth mostly below about 0.91 (no sharp cut-off); inconclusive = no clear call, values can overlap the other calls; inactive = mostly above about 0.92. The list shows a part of the results.

Test: chemical genetic growth profiling, strain panel (AID 1159580);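 also: tested at 20 µM; growth read once vehicle control cultures reached saturation at 30 °C; 1 = growth at the plate median or of vehicle wells; lower values mean less growth of the strain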
Conditions: growth OD

Measured: normalized growth

Cc1cc(CC(=O)O)n(C)c1C(=O)c1ccc(Cl)cc1
inactive: S. cerevisiae deletion strains, locus YJR075W, strain HOC1, active compounds read low 1 | S. cerevisiae deletion strains, locus YKL009W, strain mrt4, active compounds read low 0.962 | S. cerevisiae deletion strains, locus YKL068W, active compounds read low 1 | S. cerevisiae deletion strains, locus YKL085W, strain MDH1 (second series), active compounds read low 0.994 | S. cerevisiae deletion strains, locus YKL085W, strain MDH1, active compounds read low 0.994 | S. cerevisiae deletion strains, locus YKL160W, strain elf1, active compounds read low 1.05 | S. cerevisiae deletion strains, locus YKL190W, strain CNB1, active compounds read low 1.01 | S. cerevisiae deletion strains, locus YKR001C, strain vps1, active compounds read low 1.03 | S. cerevisiae deletion strains, locus YKR026C, strain gcn3, active compounds read low 1.03 | S. cerevisiae deletion strains, locus YKR091W, strain srl3, active compounds read low 1.02 | S. cerevisiae deletion strains, locus YLL001W, strain dnm1, active compounds read low 1 | S. cerevisiae deletion strains, locus YLL026W, active compounds read low 1.05 | S. cerevisiae deletion strains, locus YLL041C, strain sdh2, active compounds read low 1.02 | S. cerevisiae deletion strains, locus YLR027C, strain aat2, active compounds read low 1.03 | S. cerevisiae deletion strains, locus YLR039C, strain RIC1, active compounds read low 1 | S. cerevisiae deletion strains, locus YLR058C, strain SHM2, active compounds read low 0.996 | S. cerevisiae deletion strains, locus YLR102C, strain apc9, active compounds read low 1.01 | S. cerevisiae deletion strains, locus YLR113W, strain HOG1, active compounds read low 1.01 | S. cerevisiae deletion strains, locus YLR221C, strain rsa3, active compounds read low 1.01 | S. cerevisiae deletion strains, locus YLR258W, strain gsy2, active compounds read low 1.04 | S. cerevisiae deletion strains, locus YLR262C, strain YPT6 (second series), active compounds read low 1.01 | S. cerevisiae deletion strains, locus YLR262C, strain YPT6, active compounds read low 1.01 | S. cerevisiae deletion strains, locus YLR268W, strain sec22, active compounds read low 0.997 | S. cerevisiae deletion strains, locus YLR320W, strain mms22, active compounds read low 0.994 | S. cerevisiae deletion strains, locus YLR330W, strain CHS5, active compounds read low 0.992 | S. cerevisiae deletion strains, locus YLR342W, strain FKS1 (second series), active compounds read low 0.937 | S. cerevisiae deletion strains, locus YLR342W, strain FKS1, active compounds read low 1.01 | S. cerevisiae deletion strains, locus YLR357W, strain rsc2, active compounds read low 0.995 | S. cerevisiae deletion strains, locus YLR370C, strain arc18, active compounds read low 1.04 | S. cerevisiae deletion strains, locus YLR371W, strain rom2, active compounds read low 1.02 | S. cerevisiae deletion strains, locus YLR384C, strain iki3, active compounds read low 1.04 | S. cerevisiae deletion strains, locus YLR418C, strain cdc73, active compounds read low 0.99 | S. cerevisiae deletion strains, locus YML016C, strain PPZ1, active compounds read low 0.994 | S. cerevisiae deletion strains, locus YML032C, strain rad52, active compounds read low 1.02 | S. cerevisiae deletion strains, locus YML120C, strain ndi1, active compounds read low 1.02 | S. cerevisiae deletion strains, locus YML124C, strain tub3, active compounds read low 1.01 | S. cerevisiae deletion strains, locus YMR058W, strain fet3, active compounds read low 1.03 | S. cerevisiae deletion strains, locus YMR078C, strain ctf18, active compounds read low 1.01 | S. cerevisiae deletion strains, locus YMR125W, strain sto1, active compounds read low 1.03 | S. cerevisiae deletion strains, locus YMR129W, active compounds read low 1.02 | S. cerevisiae deletion strains, locus YMR205C, strain PFK2, active compounds read low 1.02 | S. cerevisiae deletion strains, locus YMR223W, strain ubp8, active compounds read low 0.994 | S. cerevisiae deletion strains, locus YMR231W, strain pep5, active compounds read low 1.03 | S. cerevisiae deletion strains, locus YMR263W, strain SAP30, active compounds read low 0.993 | S. cerevisiae deletion strains, locus YMR307W, strain GAS1, active compounds read low 0.947 | S. cerevisiae deletion strains, locus YNL067W, strain RPL9B, active compounds read low 0.997 | S. cerevisiae deletion strains, locus YNL071W, strain lat1, active compounds read low 1.02 | S. cerevisiae deletion strains, locus YNL128W, strain TEP1, active compounds read low 1.01 | S. cerevisiae deletion strains, locus YNL153C, strain GIM3, active compounds read low 0.991 | S. cerevisiae deletion strains, locus YNL183C, strain NPR1, active compounds read low 0.963 | S. cerevisiae deletion strains, locus YNL209W, strain ssb2, active compounds read low 1.05 | S. cerevisiae deletion strains, locus YNL233W, strain BNI4, active compounds read low 0.993 | S. cerevisiae deletion strains, locus YNL248C, strain rpa49, active compounds read low 1.02 | S. cerevisiae deletion strains, locus YNL250W, strain rad50, active compounds read low 1.01 | S. cerevisiae deletion strains, locus YNL271C, strain bni1, active compounds read low 1.01 | S. cerevisiae deletion strains, locus YNL298W, strain CLA4, active compounds read low 0.998 | S. cerevisiae deletion strains, locus YNL322C, strain KRE1 (second series), active compounds read low 1.02 | S. cerevisiae deletion strains, locus YNL322C, strain KRE1, active compounds read low 1.01 | S. cerevisiae deletion strains, locus YNR049C, strain mso1, active compounds read low 1.02 | S. cerevisiae deletion strains, locus YNR052C, strain pop2, active compounds read low 1.01 | S. cerevisiae deletion strains, locus YOL006C, strain TOP1, active compounds read low 0.895 | S. cerevisiae deletion strains, locus YOL012C, strain htz1 1.55 | S. cerevisiae deletion strains, locus YOL147C, strain pex11, active compounds read low 1.02 | S. cerevisiae deletion strains, locus YOR001W, strain rrp6, active compounds read low 1.01 | S. cerevisiae deletion strains, locus YOR061W, strain CKA2, active compounds read low 1.01 | S. cerevisiae deletion strains, locus YOR069W, strain VPS5, active compounds read low 1 | S. cerevisiae deletion strains, locus YOR070C, strain gyp1, active compounds read low 1.02 | S. cerevisiae deletion strains, locus YOR080W, strain dia2, active compounds read low 1.03 | S. cerevisiae deletion strains, locus YOR083W, strain WHI5, active compounds read low 1.04 | S. cerevisiae deletion strains, locus YOR106W, strain vam3, active compounds read low 1.05 | S. cerevisiae deletion strains, locus YOR136W, strain idh2, active compounds read low 1.02 | S. cerevisiae deletion strains, locus YOR144C, strain elg1, active compounds read low 1.01 | S. cerevisiae deletion strains, locus YOR184W, strain ser1, active compounds read low 0.983 | S. cerevisiae deletion strains, locus YOR231W, strain MKK1, active compounds read low 1.01 | S. cerevisiae deletion strains, locus YOR265W, strain rbl2, active compounds read low 1.05 | S. cerevisiae deletion strains, locus YOR270C, strain vph1, active compounds read low 1.05 | S. cerevisiae deletion strains, locus YOR290C, strain snf2, active compounds read low 1.06 | S. cerevisiae deletion strains, locus YOR316C, strain cot1, active compounds read low 1.01 | S. cerevisiae deletion strains, locus YPL051W, strain arl3, active compounds read low 1.04 | S. cerevisiae deletion strains, locus YPL055C, strain LGE1, active compounds read low 1 | S. cerevisiae deletion strains, locus YPL078C, strain atp4, active compounds read low 1.04 | S. cerevisiae deletion strains, locus YPL106C, strain sse1, active compounds read low 1.04 | S. cerevisiae deletion strains, locus YPL240C, strain hsp82, active compounds read low 1.03 | S. cerevisiae deletion strains, locus YPL241C, strain CIN2, active compounds read low 0.996 | S. cerevisiae deletion strains, locus YPL256C, strain CLN2, active compounds read low 1.02 | S. cerevisiae deletion strains, locus YPR119W, strain clb2, active compounds read low 1.01 | S. cerevisiae deletion strains, locus YPR141C, strain kar3, active compounds read low 1.01 | S. cerevisiae deletion strains, locus YPR163C, strain tif3, active compounds read low 1.01 | S. cerevisiae deletion strains, locus YPR167C, strain met16, active compounds read low 1 | S. cerevisiae deletion strains, strain wtn01, active compounds read low 1.01 | S. cerevisiae strains, strain wild type, active compounds read low 1.01
active: S. cerevisiae deletion strains, locus YNL307C, strain MCK1, active compounds read low 0.901
